Growth inhibition data for 20 compounds are collected here from PubChem BioAssay (NCI).

Test [1] can be described thus: NCI Yeast Anticancer Drug Screen. Data for the rad50 strain (AID 155).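 Note: 0% = growth of vehicle-only cultures of the same strain.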 To be noted: S. cerevisiae rad50 strain growth inhibition; at 50.0 µM; hits give high values. The method, boiled down: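 Vehicle-treated cultures provide the reference for the growth inhibition reported for compound-exposed, repair-deficient yeast.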
The nature of test [2]: NCI Yeast Anticancer Drug Screen. Data for the mec2-1 strain (AID 157). The conditions noted are these: S. cerevisiae mec2-1 strain, at 50.0 µM, hits give high values. The method, boiled down: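 Readout is yeast growth inhibition, normalised to vehicle-treated controls, in the mec2-1 strain exposed to compound.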
The nature of test [3]: NCI Yeast Anticancer Drug Screen. Data for the sgs1 mgt1 strain (AID 161).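 Note: 0% = growth of cultures given vehicle only.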 The conditions noted are these: S. cerevisiae sgs1 mgt1 strain, at 50.0 µM, hits give high values. The method, boiled down:
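Growth of a repair-deficient yeast mutant was monitored after compound treatment and expressed as inhibition relative to vehicle-treated cultures.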

A short description of test [4]: NCI Yeast Anticancer Drug Screen. Data for the cln2 rad14 strain (AID 165).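 Note: 0% = growth equal to vehicle treated cultures.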 To be noted: S. cerevisiae cln2 rad14 strain, at 50.0 µM, hits give high values. The method, boiled down:
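Relative to vehicle controls, growth inhibition of compound-treated cln2 rad14 yeast was recorded.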

A short description of test [5]: NCI Yeast Anticancer Drug Screen. Data for the bub3 strain (AID 167). To be noted: S. cerevisiae bub3 mutant strain, at 50.0 µM, hits give high values. The method, boiled down:
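Mutant yeast screening strain plus compound; vehicle-treated cultures serve as the 0% inhibition reference.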

A short description of test [6]: NCI Yeast Anticancer Drug Screen. Data for the mlh1 rad18 strain (AID 175). To be noted: S. cerevisiae mlh1 rad18 strain growth inhibition; at 50.0 µM; hits give high values. The method, boiled down: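 Test agents were incubated with a yeast strain of defined genotype (DNA damage repair defect). Inhibition of growth was derived by comparison with vehicle-exposed cultures.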

Each structure is given as a SMILES string. The panel holds about 79,000 compounds, 15% with a hit somewhere; the sample as a whole holds those more often. Values without a mark were called inactive. Activity calls are given as the source filed them. Cut-off read from the data, not from the text of the source: active = growth inhibition above about 70%; inactive = the rest.

Take `CCC(=O)OC1=CC(=O)c2ccccc2C1=O`: the growth inhibition in test [1] was 11.6%; in test [2], 12.4%; in test [3], 4.7%; in test [4], 8.6%; in test [5], -15.5%; in test [6], 12.6%.

For the compound `C1=C(c2ccccc2)NC2=N[C@H]3CCCC[C@@H]3N2C1c1ccccc1` (stereo not given in full), the growth inhibition in test [1] is 18.9%; in test [2] it was 10.4%; in test [3] it was 22.8%; in test [4], -7.55%; in test [5] it was 33.8%; in test [6], 91.5% (active).

Turning to `FC(F)(F)C1(C(F)(F)F)OS2(OC(C(F)(F)F)(C(F)(F)F)c3ccccc32)c2ccccc21`, the growth inhibition in test [1] is 0.5%; in test [2] it was 3.4%; in test [3], 3.3%; in test [4] it was -22.9%; in test [5] it was -1.1%; in test [6] it was -5.1%.

On to `c1ccc2nc3c(nc2c1)sc1nc2ccccc2n13`, for which the growth inhibition in test [1] was 9.65%; in test [2] it was 3.4%; in test [3], -11.9%; in test [4] it was 10.9%; in test [5], 8.3%; in test [6] it was 17.1%.

Turning to `O=[N+]([O-])c1ccc(N=Nc2c(O)[nH]c3ccc(Br)cc23)c([N+](=O)[O-])c1`, the growth inhibition is 9.75% in test [1]; -21.2% in test [2]; 2.15% in test [3]; -23.1% in test [4]; -20.6% in test [5]; 5.5% in test [6].

For `CCOC(=O)C(NC(=O)OCc1ccccc1)C(=O)O` (stereo not given), the growth inhibition was -22.9% in test [1]; -27.4% in test [2]; -14.3% in test [3]; 7.7% in test [4]; 5.35% in test [5]; -14.7% in test [6].

Take `COc1ccc(CC2CCCNC2C(=O)O)cc1` (stereo not given): the growth inhibition is -1.65% in test [1]; -13.2% in test [2]; -3.55% in test [3]; -38.7% in test [4]; -16.6% in test [5]; 10.8% in test [6].

For `O=C(Nc1ccccc1[N+](=O)[O-])C(=O)Nc1ccccc1[N+](=O)[O-]`, the growth inhibition was -7.55% in test [1]; 5.9% in test [2]; -2.95% in test [3]; -22.5% in test [4]; -0.9% in test [5]; -0.25% in test [6].

Take `COc1ccc(C(=O)CC(C#N)c2ccc(OC)cc2)cc1` (stereo not given): the growth inhibition in test [1] is -6.5%; in test [2], 3.25%; in test [3], 0.55%; in test [4], -21.2%; in test [5], -4.75%; in test [6] it was -1.35%.

`CC1c2[nH]c3ccccc3c2CC1C(=O)O` (stereo not given): the growth inhibition in test [1] was 10.3%; in test [2], 12.6%; in test [3], 5.25%; in test [4] it was -13.2%; in test [5], -9.8%; in test [6] it was -5.35%.

For `Cn1nc(-c2cccc(N)c2)cc1Cl`, the growth inhibition in test [1] is -17.6%; in test [2], -10.4%; in test [3], 3.75%; in test [4], -39.5%; in test [5], -15.6%; in test [6], 2.95%.

Regarding `CCOC(=O)C(Cl)(NC(=O)OCc1ccccc1)C(F)(F)F` (stereo not given), the growth inhibition in test [1] was -21.8%; in test [2] it was 0%; in test [3] it was 7.15%; in test [4] it was 22.5%; in test [5], 6.7%; in test [6], -56.1%.

Take `c1ccc(P(CCNCCP(c2ccccc2)c2ccccc2)c2ccccc2)cc1`: the growth inhibition in test [1] is -16%; in test [2] it was 11.8%; in test [3], 8.6%; in test [4], 10.3%; in test [5] it was 2.25%; in test [6] it was 6.75%.

Turning to `O=c1oc2ccccc2c(N2CCCCC2)c1Cl`, the growth inhibition in test [1] was 1.6%; in test [2], 40.6%; in test [3], 12.3%; in test [4], 22.1%; in test [5] it was 17.6%; in test [6], 15%.

Consider `COc1ccc(NC(=O)CCC(=O)CC(=O)c2ccc(C)cc2)cc1`, for which the growth inhibition in test [1] is -18.6%; in test [2], 31.1%; in test [3], 39.6%; in test [4], -23.4%; in test [5] it was 17.9%; in test [6] it was 36.2%.

In the case of `CC(=O)N1CN2C(=O)CCC2c2ccccc21` (stereo not given), the growth inhibition in test [1] was -7.85%; in test [2] it was 1.4%; in test [3], -14.2%; in test [4] it was 9.25%; in test [5], -21.5%; in test [6], -48.2%.

On to `COCc1onc(-c2ccc(OC)cc2)c1-c1ccc(OC)cc1`, for which the growth inhibition in test [1] is 8.25%; in test [2] it was 20.4%; in test [3] it was 3.6%; in test [4], 30.9%; in test [5], 49.4%; in test [6], 31.4%.

`COC(=O)/C=C/C=C/C(=O)OC`: the growth inhibition is -4.85% in test [1]; -1.7% in test [2]; -2.6% in test [3]; -41.9% in test [4]; -30.1% in test [5]; 3.85% in test [6].

`O=C1OC2c3ccccc3CC1C2CO` (stereo not given): the growth inhibition in test [1] is 20.9%; in test [2], 4.7%; in test [3] it was 7.55%; in test [4], 9.25%; in test [5], 2%; in test [6] it was -4.45%.

On to `O=c1nc2oc(-c3ccccc3)cn2c(=O)n1-c1ncc(-c2ccccc2)o1`, for which the growth inhibition in test [1] is 1.35%; in test [2] it was -6.9%; in test [3], 1.4%; in test [4], 22.4%; in test [5], 8.1%; in test [6], 6.05%.
